# Reference: PubChem BioAssay
# A number with no mark means an inactive call. How the calls were made is not given here.
# Target: Pantothenate synthetase (Mycobacterium tuberculosis (strain ATCC 25618 / H37Rv)) (UniProt P9WIL5)
# Assay: Coupled enzyme confirmation of inhibitors against recombinant Mtb PanC (AID 375);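 further: 0% = full reaction with vehicle and 100% = no enzyme background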
# Settings: coupled enzyme assay; at 10 µM, stronger effect = higher value
# Chain of Pantothenate synthetase (Mycobacterium tuberculosis (strain ATCC 25618 / H37Rv)) (P9WIL5 whole entry, looked up): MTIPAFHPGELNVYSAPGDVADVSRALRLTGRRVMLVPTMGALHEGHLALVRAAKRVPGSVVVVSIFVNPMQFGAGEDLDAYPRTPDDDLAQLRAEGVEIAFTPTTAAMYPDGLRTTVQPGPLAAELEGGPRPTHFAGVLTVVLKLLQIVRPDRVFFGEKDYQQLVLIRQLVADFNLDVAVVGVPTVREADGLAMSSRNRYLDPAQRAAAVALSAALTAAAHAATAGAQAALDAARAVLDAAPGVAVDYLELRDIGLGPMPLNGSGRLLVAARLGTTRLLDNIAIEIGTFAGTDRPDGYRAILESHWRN
row,Structure (SMILES),inhibition
1,CCOc1ccc(N(CC(=O)NC2CCCC2)S(=O)(=O)c2c(C)[nH]c(=O)[nH]c2=O)cc1,0%
2,CCOC(=O)CSc1nnc(Cn2nnc(-c3ccccc3)n2)n1CC,4%
3,Cc1ccc2oc(=O)c3cnn(CC(=O)N4CCCc5ccccc54)c3c2c1,1%
4,C=C(C)Cn1c(N2CCN(CC)CC2)nc2c1c(=O)[nH]c(=O)n2C,0%
5,O=C(NC1CCCc2ccccc21)C1CCN(c2nnc(-n3cccc3)s2)CC1 (stereo unspecified),0%
6,Cc1nnc2n(-c3ccc(Cl)cc3)c(=O)c3c4c(sc3n12)CN(C)CC4,3%
7,O=C(NCC12CC3CC(C1)CC(CNC(=O)N1CCCC1)(C3)C2)N1CCCC1,0%
8,CN(C)CCCN1C(=O)c2oc3ccc(Cl)cc3c(=O)c2C1c1cccnc1 (stereo unspecified),0%
9,CC1=C(C(=O)OC2CCCC2)C(c2ccc(C)o2)C2=C(CC(c3cccs3)CC2=O)N1 (stereo unspecified),0%
10,C=C(C)Cn1c(CCNC(=O)CC)nc2ccccc21,0%
11,O=C1N2c3ccccc3CCc3cccc(c32)C1(O)C(F)(F)F (stereo unspecified),0%
12,CCc1ccc(C(=O)NC2CCCCC2)s1,0%
13,CCOC(=O)C1C2C=CC3(CN(c4cccc(Cl)c4)C(=O)C13)O2 (stereo unspecified),0%
14,COc1c(Br)cc2c(C)c(C(=O)O)oc2c1Br,2%
15,Cc1cccc(-n2ncc3c(NCCCn4ccnc4)ncnc32)c1,4%
16,C=C(CC)C(=O)c1ccc(OCC(=O)O)c(Cl)c1Cl,0%
